The list is not random: actives were taken first. Their share in the collection is about 2.4%.
POLB inh – blocks human DNA polymerase beta activity; P06746; Pol beta primer extension/strand displacement, fluorescence kinetic; Potency, µM (series often up to 114 µM), actives largely listed as inhibitors; 340,000 compounds, 1.3% hits
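Enzyme-only controls used 10 nM Pol beta; buffer lacking enzyme served as negative control. Compound preincubated 15 min, then 50 nM substrate added; 0 and 10 min reads at room temperature.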
FEN1 inh – blocks human flap endonuclease 1; P39748; Recombinant FEN1 flap cleavage, fluorescence, 15 min; Potency, µM (top dose mostly 114 µM), usual class: inhibitors; 390,000 compounds, 0.35% hits; AID 588795; also: nearly all actives have a fitted effect of over 65% in size
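Concentration–response screening of FEN1 (10 nM): 15 min compound preincubation at room temperature, reaction started with 50 nM substrate and read at 0 and 15 min. Corrected, normalized data were fitted by a four-parameter Hill equation.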
POLI inh – blocks human DNA polymerase iota activity; AID 588590; Pol iota fluorescent replication assay, 10 min; Potency, µM (top dose mostly 115 µM), most hits filed as inhibitors; 390,000 compounds, 1% hits
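Fluorescent replication assay read twice, at 0 min and 10 min after adding 50 nM (final) substrate. Enzyme (10 nM) and compounds were first incubated 15 min at room temperature; enzyme-free buffer wells were negative controls.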
WRN helicase inh – blocks human WRN helicase; Q14191; AID 651768; 360,000 compounds, 0.46% hits; Potency, µM (doses to about 114 µM), usual class: inhibitors; WRN helicase unwinding, fluorescent forked duplex, kinetic; also: nearly all actives have a fitted effect of over 55% in size
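Enzyme (20 nM final) and test compound sit together 15 min at room temperature before substrate addition. Substrate is a single-forked duplex oligonucleotide (100 nM) labelled with fluorophore and quencher, with 2 mM ATP; helicase unwinding raises red fluorescence, read kinetically.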
POLK inh – DNA polymerase kappa (human) inhibition. purified Pol kappa, fluorescent DNA synthesis assay, 10 min. Potency, µM (top dose mostly 107 µM), hits mostly inhibitors. 400,000 compounds, 0.53% hits
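Enzyme at 10 nM met test compounds for 15 min at room temperature. Substrate addition (50 nM final) began the reaction, which was monitored by fluorescence at 0 and 10 min.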
POLH inh – blocks human DNA polymerase eta activity | recombinant Pol eta, fluorescent DNA replication assay | Q9Y253 | Potency, µM (series often up to 114 µM), actives largely listed as inhibitors | 390,000 compounds, 1.2% hits | AID 588591
Target sequence (Q9Y253 whole entry, looked up): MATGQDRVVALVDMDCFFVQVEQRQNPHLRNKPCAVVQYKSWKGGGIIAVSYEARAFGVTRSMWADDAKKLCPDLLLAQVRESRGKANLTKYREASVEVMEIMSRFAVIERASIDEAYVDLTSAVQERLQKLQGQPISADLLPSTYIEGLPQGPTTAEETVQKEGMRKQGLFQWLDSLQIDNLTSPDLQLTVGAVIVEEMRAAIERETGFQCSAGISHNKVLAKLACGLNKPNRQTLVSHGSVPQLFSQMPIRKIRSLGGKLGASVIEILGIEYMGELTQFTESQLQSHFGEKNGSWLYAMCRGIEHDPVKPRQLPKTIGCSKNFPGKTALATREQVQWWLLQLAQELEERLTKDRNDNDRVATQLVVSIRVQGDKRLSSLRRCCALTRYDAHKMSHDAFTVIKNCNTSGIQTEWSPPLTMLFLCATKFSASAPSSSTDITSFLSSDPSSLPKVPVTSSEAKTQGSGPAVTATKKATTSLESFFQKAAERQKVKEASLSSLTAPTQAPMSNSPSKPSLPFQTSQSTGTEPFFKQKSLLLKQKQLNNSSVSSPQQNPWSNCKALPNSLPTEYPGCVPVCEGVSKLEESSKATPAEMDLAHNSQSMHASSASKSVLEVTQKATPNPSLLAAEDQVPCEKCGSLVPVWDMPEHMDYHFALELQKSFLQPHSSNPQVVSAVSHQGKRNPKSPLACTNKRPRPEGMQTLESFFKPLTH
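Pol eta at 10 nM preincubated with compounds 15 min at room temperature; reaction started with fluorescent substrate (50 nM final) and read kinetically at 0 and 10 min.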
Large screens that a line does not name were inactive; ! = not active in a repeat. Calls follow the shape of the dose curve; as a rule, active = well fitted curve in the direction sought with a large enough effect; inconclusive = small, poorly fitted or top-dose-only effect, or another doubt; inactive = no such curve, though single readings can be large; an effect the other way counts as inactive or inconclusive.

COc1ccc(/C=N/NC(=O)c2ccc(NC(C)=O)cc2)cc1COc1ccc(F)cc1F	POLB inh 35.5µM, FEN1 inh inconclusive, POLI inh 35.5µM, POLH inh inconclusive
CN(C)c1ccc(CN(Cc2ccco2)C(=O)COc2ccc(F)cc2)cc1	none (no result: WRN helicase inh, POLH inh)
O=C(Cn1cc(COc2ccccc2C(F)(F)F)nn1)c1ccc(O)cc1	POLI inh 5µM (no result: POLB inh)
O=C(CCN1C(=O)/C(=C\c2ccccc2)SC1=S)Nc1ccc(C(=O)O)cc1	POLB inh inconclusive, WRN helicase inh inconclusive, POLK inh inconclusive
COc1ccc(/C=N/NC(=O)c2ccc(C)cc2)cc1CN1CCN(c2ccc(F)cc2)CC1	none
NC(=O)C(CC(=O)O)NC(=O)[C@@H]1CCCNc2c(I)cc([N+](=O)[O-])cc2C(=O)N[C@@H](CO)C(=O)N[C@@H](Cc2ccc(O)cc2)C(=O)N1 (stereo not given in full)	POLI inh inconclusive, WRN helicase inh inconclusive, POLK inh 50µM, POLH inh 16µM
CCOC(=O)c1c(NC(=O)CSc2nnc(C)s2)sc2c1CCN(C)C2	POLI inh 11µM, WRN helicase inh inconclusive, POLH inh inconclusive
COc1ccc(-n2c(C)cc(/C=N/Nc3nnc(C)n3N)c2C)cc1	POLI inh 22µM
CC(=O)N(c1ccc2ccccc2c1)C1SC(=O)N(c2cccc(C)c2)C1=O (stereo not given)	none (no result: POLB inh, WRN helicase inh, POLH inh)
CCOc1ccc(CNC(=O)CCCn2nc(C)c3sc4ccccc4c3c2=O)cc1	FEN1 inh inconclusive, POLI inh 89.1µM (no result: WRN helicase inh)
Cc1ccc(-c2cc(C(=O)Nc3ccc(S(=O)(=O)Nc4onc(C)c4C)cc3)c3ccccc3n2)cc1	POLB inh inconclusive, POLH inh 89.1µM
COc1cccc(NS(=O)(=O)c2ccc3[nH]cc(C(=O)NC4CCCCC4)c(=O)c3c2)c1	POLB inh inconclusive, POLI inh inconclusive, POLH inh 89µM (no result: WRN helicase inh)
NC1=NC(=O)/C(=C\c2ccc(-c3ccccc3[N+](=O)[O-])o2)S1	FEN1 inh inconclusive, POLI inh 20µM, POLK inh inconclusive (no result: POLB inh, WRN helicase inh, POLH inh)
COc1ccc(-c2nn(-c3ccccc3)cc2/C=C(\CC(=O)O)c2nc3ccccc3s2)cc1OC	POLB inh inconclusive, POLI inh inconclusive, WRN helicase inh inconclusive, POLK inh inconclusive, POLH inh 56µM
O=C(COC(=O)c1ccc([N+](=O)[O-])o1)NC1CCCC1	FEN1 inh inconclusive, POLI inh 79µM, POLH inh inconclusive (no result: POLB inh)
CC(C)CNc1nc(N)c([N+](=O)[O-])c(N2CCCCCC2)n1	FEN1 inh 45µM
CN(C)c1ccc(-c2nc(NC3CCNCC3)c3ccccc3n2)cc1	POLK inh 32µM (no result: POLB inh, FEN1 inh, POLI inh, WRN helicase inh, POLH inh)
COc1ccc(NC(=O)/C(Cl)=C(/Cl)S(=O)Cc2ccccc2Cl)cn1 (stereo not given)	POLI inh inconclusive, WRN helicase inh 11µM
O=C1NN(c2ccccc2)C(=O)/C1=C/c1coc2ccccc2c1=O	POLI inh inconclusive, WRN helicase inh inconclusive, POLK inh inconclusive, POLH inh inconclusive
CCc1cc[n+](CC(=O)c2ccc(F)cc2)cc1C(=O)O	none (no result: POLB inh, WRN helicase inh, POLH inh)
CCOC(=O)c1ccc(NC(=O)COc2ccc(-n3cnnn3)cc2)cc1	POLB inh 32µM, POLI inh inconclusive, POLH inh inconclusive
CCOc1cc(N2CCOCC2)c(OCC)cc1NC(=O)c1cc(S(=O)(=O)N2CCOCC2)ccc1Cl	none (no result: POLB inh)
COc1ccc(-c2nc3oc4cc(OC)ccc4c(=O)c3c(=O)n2Cc2ccco2)cc1	FEN1 inh inconclusive, POLH inh inconclusive
COc1ccc(C2C3=C(Nc4ncnn42)c2ccccc2CCC3)cc1 (stereo not given)	none
COC(=O)c1ccc(COc2ccc3ccc(=O)oc3c2)o1	none
CC(=O)OCC1=C(C(=O)OC(C)(C)C)N2C(=O)[C@@H](NC(=O)Cc3ccccc3)[C@H]2SC1	FEN1 inh inconclusive, POLI inh 32µM, POLK inh inconclusive, POLH inh inconclusive (no result: POLB inh)
O=C(N/N=C/c1ccncc1)c1cc(-c2ccc(Br)s2)[nH]n1	POLB inh 22µM, POLI inh inconclusive, POLH inh 79µM
C/C(=C1/C=Nc2ccccc21)c1ccc(N(C)C)cc1	FEN1 inh inconclusive (no result: POLB inh, WRN helicase inh, POLH inh)
CCOc1ccc(S(=O)(=O)N2CCC(N3CCN(Cc4ccc(C)cc4)C(=O)C3=O)CC2)cc1	none (no result: WRN helicase inh)
Cc1c(C)c2ccc(O[C@@H]3O[C@H](CO)[C@H](O)[C@H](O)[C@H]3O)cc2oc1=O	none
Cc1nc(NC(=O)C(Cl)Cl)sc1C(=O)N(C)C	POLB inh 35µM, POLI inh inconclusive, WRN helicase inh inconclusive, POLH inh 10µM
CC[C@H](C)[C@H](NC(=O)[C@H](CCCN=C(N)N)NC(=O)[C@H](CCCN=C(N)N)NC(=O)[C@H](CC(C)C)NC(=O)[C@H](Cc1ccccc1)NC(=O)CNC(=O)CN)C(=O)N[C@@H](CCCN=C(N)N)C(=O)N1CCC[C@H]1C(=O)N[C@@H](CCCCN)C(=O)N[C@@H](CC(C)C)C(=O)N[C@@H](CCCCN)C(=O)O	none (no result: POLB inh, FEN1 inh, POLI inh, WRN helicase inh, POLH inh)
CC[C@H](C)[C@H](NC(=O)[C@H](C)NC(=O)CNC(=O)[C@H](CCCN=C(N)N)NC(=O)[C@H](C)NC(=O)[C@H](CC(C)C)NC(=O)[C@H](CCC(=O)O)NC(=O)[C@H](CC(C)C)NC(=O)[C@H](C)NC(=O)[C@@H](N)CCC(=O)O)C(=O)N[C@@H](Cc1ccccc1)C(=O)N[C@@H](CCC(N)=O)C(=O)N[C@@H](C)C(=O)O	none (no result: POLB inh, FEN1 inh, POLI inh, WRN helicase inh, POLH inh)
CCc1ccccc1NS(=O)(=O)c1ccc2[nH]cc(C(=O)NCC3CCCO3)c(=O)c2c1 (stereo not given)	POLH inh inconclusive
O=S(=O)(O)CCCS(=O)(=O)O	none (no result: POLB inh, FEN1 inh, POLI inh, WRN helicase inh, POLH inh)
O=C(NN=Cc1ccc(O)cc1)C(=O)NN=Cc1ccc(O)cc1	none (no result: POLB inh)
Cn1c(C(=O)NCc2ccccc2Cl)cc2sc(Cl)cc21	none (no result: WRN helicase inh, POLH inh)
O=c1[nH]cc(C#Cc2ccccc2)c2ncncc12	none (no result: POLB inh, WRN helicase inh, POLH inh)
COc1ccc(CNC(=O)c2cc3c(s2)-c2c(C)cccc2OC3)cc1	POLB inh 14µM, POLI inh inconclusive (no result: WRN helicase inh)
Cc1nn(-c2ccccc2)c(Cl)c1/C=C1\SC(=S)N(CCCCCC(=O)O)C1=O	POLH inh 25.1µM
CC(C)(C)c1nnc2sc(SCC(=O)c3ccccc3)nn2c1=O	none
C(=Nc1cnc2ccccc2c1)c1ccncc1	none (no result: POLB inh, WRN helicase inh, POLH inh)
Cc1cccc(C(=O)Nc2nnc(S(=O)(=O)N3CCC(C)CC3)s2)c1	POLH inh 79µM!
O=C(O)c1ccc2c(=O)n3c(nc2c1)/C(=C/c1ccc(C(F)(F)F)cc1)CC3	FEN1 inh inconclusive, POLI inh 79.4µM, POLH inh inconclusive
O=C(Nc1nnc(SCC(=O)N2CCOCC2)s1)C1CC(=O)N(c2ccccc2)C1 (stereo not given)	none
O=C(Nc1cccc(N=Cc2cc(Br)cc(Br)c2O)c1)c1ccco1	POLI inh 89µM, WRN helicase inh inconclusive, POLH inh inconclusive
CC1(NC(=O)/C=C/c2nc3ccccc3s2)CCS(=O)(=O)C1 (stereo not given)	POLI inh 39.8µM, POLK inh 79.4µM, POLH inh 50.1µM (no result: POLB inh)
COc1ccc(-c2cc3nc4n(c(=O)c3s2)CCC4)cc1	none
COc1ccc(OC)c(CNC(=O)C2CCN(c3ncnc4c3nc3n4CCCCC3)CC2)c1	none (no result: WRN helicase inh)
CCCCCCCCCCCCCCCC(=O)OCC(O)C1OC(=O)C(O)=C1O (stereo not given)	POLK inh 14.1µM (no result: POLB inh, FEN1 inh, POLI inh, WRN helicase inh, POLH inh)
CC(/C=N/NC(=O)CSc1nc2ccccc2n1C)=C\c1ccco1	POLB inh inconclusive, POLI inh 56µM, POLK inh inconclusive, POLH inh 14µM
NCCCN(Cc1ccc(Cl)c(Cl)c1)c1ccccn1	none (no result: POLB inh, WRN helicase inh, POLH inh)
N[C@@H](CCS(=O)O)C(=O)O	none (no result: POLB inh, FEN1 inh, POLI inh, WRN helicase inh, POLH inh)
Cc1ccc(/C=C(\C#N)C(=O)NCC2CCCO2)o1 (stereo not given)	none

Screening data: PubChem BioAssay, National Center for Advancing Translational Sciences (NCATS)
